Test results reported in PubChem BioAssay AID485346 (Sanford-Burnham Center for Chemical Genomics, 2010).
Out of some 330,000 compounds screened, about 10,000 (3%) were called active.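 How the source made its calls: active means inhibition of at least 50% at 8 µM in the primary screen; inactive means the rest.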 The entries come from a sample that favours actives as a whole.

The compounds below were run against Protein Mdm4 (Homo sapiens) + E3 ubiquitin-protein ligase Mdm2 (Homo sapiens) (UniProt O15151+Q00987) (assay: disruptors of Mdm2/MdmX RING complex – cell-based, luminescence, split luciferase, SaOS-2, uHTS, primary screen (AID 485346)). Details: SaOS-2 split-luciferase Mdm2/MdmX complementation, at 8 µM, stronger effect = higher value.
Sequence of Protein Mdm4 (Homo sapiens) + E3 ubiquitin-protein ligase Mdm2 (Homo sapiens) (O15151 whole entry, looked up): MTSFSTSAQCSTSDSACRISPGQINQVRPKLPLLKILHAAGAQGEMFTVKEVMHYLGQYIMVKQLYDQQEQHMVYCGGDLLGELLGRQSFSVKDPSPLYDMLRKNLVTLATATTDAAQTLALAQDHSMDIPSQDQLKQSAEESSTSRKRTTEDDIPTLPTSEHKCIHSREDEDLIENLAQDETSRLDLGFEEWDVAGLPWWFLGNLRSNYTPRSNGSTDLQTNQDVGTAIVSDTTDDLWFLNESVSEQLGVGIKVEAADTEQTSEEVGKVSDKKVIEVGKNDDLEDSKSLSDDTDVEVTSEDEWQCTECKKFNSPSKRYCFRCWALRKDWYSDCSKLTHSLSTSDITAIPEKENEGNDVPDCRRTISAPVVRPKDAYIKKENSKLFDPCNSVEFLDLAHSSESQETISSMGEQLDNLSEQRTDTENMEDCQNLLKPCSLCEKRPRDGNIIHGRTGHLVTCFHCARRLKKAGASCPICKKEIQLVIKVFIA
Sequence of Protein Mdm4 (Homo sapiens) + E3 ubiquitin-protein ligase Mdm2 (Homo sapiens) (Q00987 whole entry, looked up): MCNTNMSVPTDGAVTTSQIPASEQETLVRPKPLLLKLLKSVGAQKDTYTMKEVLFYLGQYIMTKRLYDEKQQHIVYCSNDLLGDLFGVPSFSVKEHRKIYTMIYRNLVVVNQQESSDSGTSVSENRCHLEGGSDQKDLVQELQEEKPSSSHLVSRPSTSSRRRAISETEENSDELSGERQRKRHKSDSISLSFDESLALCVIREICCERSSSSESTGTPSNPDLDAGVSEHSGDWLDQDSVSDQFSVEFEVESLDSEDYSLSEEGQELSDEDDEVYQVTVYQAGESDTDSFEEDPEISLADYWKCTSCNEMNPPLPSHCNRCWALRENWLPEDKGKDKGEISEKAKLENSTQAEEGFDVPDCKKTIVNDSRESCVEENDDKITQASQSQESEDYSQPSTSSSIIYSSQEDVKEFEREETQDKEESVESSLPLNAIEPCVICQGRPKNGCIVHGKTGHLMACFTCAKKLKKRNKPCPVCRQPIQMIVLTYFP
For `COc1ccc(C)c(Cn2c(-c3nonc3N)nc3ccccc32)c1`, the inhibition was 45.6% (inactive). For `O=C(CSc1nc2ccc(Nc3nc(N4CCOCC4)nc(N4CCOCC4)n3)cc2s1)NCc1ccco1`, the inhibition was 20.3% (inactive). For `COc1ccccc1NC(=O)/C=C/C(N)=O`, the inhibition was 6.78% (inactive). In the case of `O=C(Nc1ccccc1Cc1ccccc1)c1ccc2c(c1)SC1=NS(=O)(=O)CCN12`, the inhibition is reported as 20.2% (inactive). In the case of `CC(C)N1CCc2c(sc(NC(=O)Cc3ccccc3)c2C#N)C1`, the inhibition is reported as -40.8% (inactive). For `Cc1cccc(Nc2nc(NCCO)nc(N3CCCC3)n2)c1`, the inhibition was -22.4% (inactive). `O=[N+]([O-])c1ccc(Oc2ccc(F)cc2Br)c2ccncc12` was tested, and the inhibition was 78% (active). In the case of `CCOC(=O)C(Sc1ncc(C#N)c(N)n1)C(C)C` (stereo not given), the inhibition is reported as 15.2% (inactive). With `Cn1cc([N+](=O)[O-])c(C(=O)Nc2ccc3c(c2)OCCO3)n1` the inhibition was 15.1% (inactive). In the case of `CC(NC(=O)c1ccc(N2CCNCC2)c([N+](=O)[O-])c1)C12CC3CC(CC(C3)C1)C2` (stereo not given), the inhibition is reported as 101% (active). In the case of `CNC1(c2nnnn2-c2c(C)cccc2C)CCOC(C)(C)C1` (stereo not given), the inhibition is reported as 1.22% (inactive). With `Cc1ccc(NC(=O)c2cccc(S(=O)(=O)N3CCCc4ccccc43)c2)nc1` the inhibition was 2.43% (inactive). In the case of `Brc1cnc(N2CCCC2)nc1N1CCCCC1`, the inhibition is reported as -7.46% (inactive). For `CCN(CC)CCCNC(=O)c1cc2c(=O)[nH]c3ccc(C)cc3c2s1`, the inhibition was 26.3% (inactive). With `Cc1ccc2nc(-c3ccccn3)cc(C(=O)Nc3ccc4c(c3)OCO4)c2c1` the inhibition was 28.8% (inactive). For `Nc1nc(NC(=O)/C=C/c2ccc(F)cc2)nn1-c1ccccc1`, the inhibition was 36.3% (inactive). With `Cc1ccc(C(=O)O)cc1NC(=O)c1ccc(Cn2nc(C)c(Cl)c2C)o1` the inhibition was 2.65% (inactive). For `CSCC[C@H](NC(=O)NC1CCCC1)C(=O)O`, the inhibition was -12.4% (inactive). `CCN(C[C@H]1N[C@@](Cc2ccccc2)(C(=O)OC)[C@H]2C(=O)N(Cc3ccccc3)C(=O)[C@@H]12)C(=O)c1ccc(C)cc1` was tested, and the inhibition was 0.772% (inactive). For `O=C(Nc1nc2ccc([N+](=O)[O-])cc2s1)c1ccc(S(=O)(=O)N2CCCc3ccccc32)cc1`, the inhibition was 96.6% (active). `CCS(=O)(=O)NCCc1ccc(OC)c(OC)c1` was tested, and the inhibition was 18.8% (inactive). `COc1ccc(S(=O)(=O)N2CCN(C(=O)N(C)C)C2C)cc1` (stereo not given) was tested, and the inhibition was -11.6% (inactive). For `Cc1ccccc1NC(=O)CSc1nc2ccc(Nc3nc(N4CCOCC4)nc(N4CCOCC4)n3)cc2s1`, the inhibition was 80.5% (active). With `CCOC(=O)C1CCN(C(=O)c2ccccc2N(C)S(=O)(=O)c2ccccc2)CC1` the inhibition was -12.4% (inactive). `COc1ccc(CNC(=O)COC(=O)c2c(C)nn(-c3ccccc3)c2C)cc1OC` was tested, and the inhibition was -1.13% (inactive).
